# From PubChem BioAssay
# In the library only some 4.6% were active in any assay of this set; here they are far more common.
# tim23-1 inh = tim23-1 yeast growth inhibition. hit rate 1.3% among 330,000. inhibition, % at 20 µM. AID 463212. S. cerevisiae tim23-1 growth, BacTiter-Glo luminescence, 24 h;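 active = growth inhibition of the mutant yeast at or above 50%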;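 also: temperature-sensitive mutant grown at 25 °C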
# tim10-1 inh = growth inhibitors of tim10-1 mutant yeast | S. cerevisiae tim10-1 ts strain growth, BacTiter-Glo, 24 h | inhibition, % at 20 µM | hit rate 2.2% among 330,000;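 active = inhibition of at least 40%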;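 also: mutant grown at 25 °C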
# SKKanGAS inh = inhibitors of SKKanGAS S. pyogenes growth in kanamycin (SK-promoter or general growth effect). BacTiter-Glo, 6 h. inhibition, % at 7.5 µM. hit rate 1.3% among 300,000. AID 1662;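 active = mean replicate score, as percent of positive control median, at least 50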;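 also: strain carries kanamycin resistance gene driven by streptokinase promoter and grows in 40 µg/ml kanamycin; loss of luminescence reflects streptokinase promoter inhibition or plain growth inhibition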
# NLRP3 yeast inh = blocks the NALP3 inflammasome reconstituted in yeast. Yeast reconstituted NLRP3/ASC/caspase-1, beta-gal luminescence, 24 h. inhibition, % at 10 µM. AID 2825. hit rate 0.39% among 330,000;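 active = inhibition of 50% or more; inactive = inhibition below 50%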
# TIM10 inh = inhibits growth of TIM10 yeast strain | inhibition, % at 10 µM | AID 463195 | S. cerevisiae TIM10 strain growth, BacTiter-Glo luminescence, 24 h | hit rate 1.4% among 330,000;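 active = inhibition of 40% or more at the single tested concentration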;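 also: wild-type TIM10 isogenic control strain grown at permissive 25 °C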
# PfHsp90 set2 = growth inhibition of yeast expressing Plasmodium Hsp90 | S. cerevisiae expressing PfHsp90, BacTiter-Glo ATP, 48 h; yeast lacking PDR1 and PDR3 efflux regulators | AID 504621 | inhibition, % at 9.4 µM | hit rate 0.32% among 310,000;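 active = every replicate shows inhibition above about 80%, whatever the replicate mean, limit read from the data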
# tim10-1 confirm = tim10-1 yeast growth inhibition, confirmed; shares compounds with tim10-1 inh; S. cerevisiae tim10-1 ts strain growth, BacTiter-Glo, 24 h; inhibition, % at 20 µM; hit rate 56% among 7,400; AID 463213;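 active = inhibition of yeast growth at or above a set limit in either of two repeat tests at 20 µM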;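 also: tim10-1 mutant grown at permissive 25 °C to find synthetic lethal compounds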
# Numbers stand for hits; - = inactive; . = not tested or not shown.
SMILES,tim23-1 inh,tim10-1 inh,SKKanGAS inh,NLRP3 yeast inh,TIM10 inh,PfHsp90 set2,tim10-1 confirm
COc1cc(C(=O)NC(=S)Nc2ccccc2N2CCCC2)cc(OC)c1OC,-,51,-,-,-,-,-
O=Cc1c[nH]c2ccc(NC(=O)OCc3ccccc3)cc12,.,.,.,.,.,-,.
Cc1ccc(N/C(=N/S(=O)(=O)c2cccs2)c2ccccc2)c(C)c1,-,46,-,-,-,-,-
Cc1ccc(NC(=O)CNC(=O)Cc2cccc3ccccc23)c(O)c1,-,-,-,-,-,.,.
CCn1c(SC(C)C)nnc1-c1cc(-c2ccccc2)sc1N,-,46,-,-,-,.,38
O=[N+]([O-])c1ccc(/C=N/N2CCCCC2)cc1,-,-,-,-,-,-,.
Cc1ccc(C(=O)O/N=C(/c2nonc2N)N(C)C)cc1,-,67,-,-,-,-,62
CC1CCc2c(C(=O)NCCN3CCOCC3)csc2C1 (stereo not drawn),-,-,-,-,-,-,.
O=C(N/N=C/c1ccc2c(c1)OCO2)c1ccc2c(c1)OCCO2,-,-,-,-,-,-,.
c1ccc2c(c1)ncc1cccn12,-,-,-,-,-,-,.
CC(C)N(Cc1ccccc1)C(=S)NC1CCCCC1,-,51.4,-,-,-,-,-
CN1CCN(S(=O)(=O)c2ccc(C#N)cc2)C(c2ccccc2)C1 (stereo not drawn),-,-,.,-,-,-,.
COc1ccccc1C(=O)NC1CC(C)(C)NC(C)(C)C1,-,-,-,-,-,-,.
O=C1c2ccccc2S(=O)(=O)N1CC(O)Cn1ccc2ccccc21 (stereo not drawn),-,42,-,-,-,-,-
O=S(CC1CC1(Cl)Cl)CC1CC1(Cl)Cl (stereo not drawn),-,-,-,-,-,-,.
CCOC(=O)c1sc2ncnc(NCc3ccco3)c2c1C,-,47,-,-,-,-,35
COc1ccccc1N1CCN(C(=O)c2ccc3[nH]c(C)c(C)c3c2)CC1,-,42.3,-,-,-,-,-
O=C(NC(=S)NCCc1ccc(Cl)cc1)c1ccco1,-,48,-,-,-,-,-
Cc1cccc(/C=N/NC(=O)C[n+]2ccccc2)c1,-,-,.,-,-,-,.
CC1(C(=O)O)CCC(C(=O)Nc2cccc(F)c2)C1(C)C (stereo not drawn),-,-,-,-,-,-,.
O=C(CCNC(=O)c1ccccc1Cl)Nc1nc(-c2ccccc2Cl)cs1,-,40.2,-,-,-,-,-
COc1ccc(C(c2c(C)[nH]n(C(N)=S)c2=O)C(C#N)C#N)cc1 (stereo not drawn),-,44.1,.,-,-,-,-
Cc1nn(-c2ccccc2)c(Cl)c1/C=C1\C(=O)N(C)C(=S)N1C,-,-,-,-,-,-,.
O=C(COC(=O)c1cnccn1)Nc1ncc(Cl)cc1Cl,-,-,-,-,-,-,.
COc1ccc(CN(CC2CCCO2)C(=O)c2cc3sccc3n2C)c(OC)c1 (stereo not drawn),-,45,-,-,-,-,-
SMILES,tim23-1 inh,tim10-1 inh,SKKanGAS inh,NLRP3 yeast inh,TIM10 inh,PfHsp90 set2,tim10-1 confirm
CC(=O)Cn1ncc(N2CCCCC2)c(Cl)c1=O,-,-,-,-,-,-,.
COc1cc(OC)c(C(=O)O/N=C(\N)c2ccc(C)cc2)cc1OC,-,46,-,-,-,-,49
N#C/C(=C\Nc1ccccc1O)c1nc2ccccc2o1,.,.,-,.,.,-,.
Cc1ccc(S(=O)(=O)NCc2ccccc2)cc1C(=O)NCC(C)(C)N1CCOCC1,-,-,-,-,-,-,.
CSc1ccccc1OCc1cc(C(=O)N2CCN(c3ncccn3)CC2)no1,-,46,-,-,-,-,-
COc1cccc(N2[C@@H](CC(C)=O)c3ccc(/C=C/C(C)=O)cc3S2(=O)=O)c1,-,44,-,-,-,.,34
O=C(CC1CCC1)NC(c1ccccc1)c1ccccc1,-,-,-,-,-,.,.
CC1(C)OC(=O)N(c2ccccc2)C12C=Cc1c(ccc3ccccc13)O2 (stereo not drawn),-,43,-,-,-,-,-
COC(=O)c1cn(C(=O)c2ccc(OC)cc2)c2ccccc12,-,42,-,-,-,-,-
